Measured values reported in PubChem BioAssay (NCATS).
Where “and” joins values, the source holds several entries; their conditions need not be identical. Equal entries are not always repeated. Results filed as inconclusive are left out. Values without a mark were called inactive. Calls of active or inactive are those of the source. The call rests on the fitted dose curve; in most records, active means well fitted cell-killing curve with a large enough effect; inconclusive means small, poorly fitted or top-dose-only effect; inactive means flat fitted curve, though single readings scatter.

Test: qHTS of pediatric cancer cell lines to identify multiple opportunities for drug repurposing: Confirmatory screen for BT-12 cells (AID 1347112);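 further: viability read after 48 h of compound exposure; nearly all actives have a fitted effect of over 55% in size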
Settings: BT-12 rhabdoid tumor cells, viability; series mostly up to 45.9 µM; activity change, negative = cytotoxic: at the top concentration
Source text: Drug repurposing or repositioning has been offered as a strategy for drug development in oncology programs. This approach has special potential for childhood cancers and other rare or orphan diseases, where the expected return on new drug development has been a disincentive to pharmaceuticals.
In this project we exploit the poly-pharmacology of drugs to discover new indications via phenotypic screening of a panel of 19 well-characterized cell lines derived from solid tumors seen in children and adolescents. The goal is to identify approved drugs with previously unrecognized anticancer properties that has the potential to reveal new mechanisms and biological processes involved in carcinogenesis or drug resistance. We employed a titration-based paradigm (quantitative high-throughput screening or qHTS), where all compounds were tested at multiple concentrations for their effect on cell viability. Concentration-response curves (CRCs) were derived directly from the primary screen, and both potency and efficacy values were used to identify compounds with robust bioactivity profiles. We screened the NIH Chemical Genomics Center (NCGC) Pharmaceutical Collection (NPC) and Mechanism Interrogation Plate (MIPE) small molecule collections of approved and investigational compounds against these cell lines; and measured metabolically active cells after 48 hours of compound treatment as a proxy for cell viability.
Assay Submitter: Nathalia J. Martinez, National Center for Advancing Translational Sciences, National Institutes of Health, Rockville, MD, USA; email: natalia.martinez@nih.gov
[1] Shen, M et al. Quantitative high-throughput phenotypic screening of pediatric cancer cell lines identifies multiple opportunities for drug repurposing. Oncotarget 2017 Dec 19;9(4):4758-4772. PMID 29435139.
The cells were obtained from University of North Carolina (UNC), Pediatric Preclinical Testing Program (PPT), and Coriell Institute (CI).
qHTS cell viability assay:
Cells were assayed in growth media at a density of 500-1,000 cells/well. Five microliters of cells were dispensed into 1,536-well, white, solid-bottom, TC-treated plates (Greiner Bio One) using a multidrop dispenser and incubated at 37 degrees C, 5% CO2, under a humidified atmosphere for 5 hours. Twenty-three nanoliters of compounds and controls (neutral control DMSO or positive control bortezomib at final concentration of 2.3 µM) were subsequently transferred by Kalypsys pintool. For primary screens, the MIPE collection was tested at 11-point dilutions (final concentrations range from 0.78 nM to 46 µM) and the NPC collection at 8-point dilutions (final concentrations range from 0.59 nM to 46 µM). Compounds tested in follow-up screens were assayed at 11-point dilutions. Cells were incubated for 48 hours, followed by addition of 3 µL of CellTiter-Glo (Promega). After a 15 min incubation at room temperature, samples were analyzed for luminescence intensity using a ViewLux High-throughput CCD imager equipped with clear filters.
On the % scale 0 is the no-effect control and ±100 the full control effect; potency means the concentration at half of the fitted maximal effect.

Row | Structure (SMILES) | Potency | activity change, negative = cytotoxic
1 | O=C1C(Cl)=C(NCCN2CCOCC2)C(=O)c2ncccc21 | 2.61 µM (active) | 
2 | COc1cc2nc(-c3ccc(N4CCN(C)CC4)cc3)nc(NCCN3CCOCC3)c2cc1OC | 0.233 µM (active) | 
3 | CC[C@]1(O)C[C@@H]2CN(CCc3c([nH]c4ccccc34)[C@@](C(=O)OC)(c3cc4c(cc3OC)N(C=O)[C@@H]3C45CCN4CC=C[C@](CC)([C@H]45)[C@@H](OC(C)=O)[C@]3(O)C(=O)OC)C2)C1 (stereo partly specified) |  | -5.18%
4 | O=C(NCc1ccncc1)C12C[C@H]3C[C@@H](C1)CC(c1ccc(Cl)cc1)(C3)C2 | 26.1 µM (active) | 
5 | CO[C@H]1C[C@@H]2CC[C@@H](C)[C@@](O)(O2)C(=O)C(=O)N2CCCC[C@@H]2C(=O)O[C@H]([C@H](C)C[C@@H]2CC[C@H](OCCO)[C@H](OC)C2)CC(=O)[C@H](C)C=C(C)[C@@H](O)[C@@H](OC)C(=O)[C@H](C)C[C@H](C)C=CC=CC=C1C |  | -25.2%
6 | Oc1ccc(C2CCN(c3ccnc4ccccc34)CC2)cc1O | 13.1 µM (active) | 
7 | Nc1ncnc2c1ncn2[C@@H]1O[C@@H](CO)[C@H](O)[C@H]1O |  | -10.5% [at 29.6 µM]
8 | CC1(C)S[C@H]2[C@H](NC(=O)[C@@H](N)c3ccc(O)cc3)C(=O)N2[C@@H]1C(=O)O |  | 0.684%
9 | CN[C@@H](C)C(=O)N[C@H]1CN(C(=O)CC(C)C)CC[C@H]2CC[C@@H](C(=O)NC(c3ccccc3)c3ccccc3)N2C1=O |  | -7.01%
10 | O=C1NC(=O)C(=Cc2ccc3c(c2)OC(F)(F)O3)S1 |  | -11.2%
11 | CCc1ccc(OCc2ccccc2C(=O)Nc2ccc3nc(C)cc(N)c3c2)cc1 | 9.27 µM (active) | 
12 | COc1ccc(-c2nc(N3CCOCC3)c3sc(CN(C)c4ncc(C(=O)NO)cn4)cc3n2)cn1 | 1.85 µM (active) | 
13 | O=C1c2ccccc2-[n+]2ccc3c([nH]c4ccccc43)c21 | 2.93 µM (active) | 
14 | CC(=NNC(=S)N1CCC1)c1ccccn1 |  | -2.67%
15 | COc1ccc(-c2coc3cc(O)cc(O)c3c2=O)cc1 |  | -6.54%
16 | CC=C(C)C(=O)O[C@H]1C(C)=C[C@]23C(=O)[C@@H](C=C(CO)[C@@H](O)[C@]12O)[C@H]1[C@@H](C[C@H]3C)C1(C)C |  | -4.27%
17 | CC[C@]1(O)C[C@@H]2CN(CCc3c([nH]c4ccccc34)[C@@](C(=O)OC)(c3cc4c(cc3OC)N(C)[C@H]3[C@@](O)(C(=O)OC)[C@H](OC(C)=O)[C@]5(CC)C=CCN6CC[C@]43[C@@H]65)C2)C1 | 1.65 µM (active) and 1.85 µM (active) | 
18 | CC(=O)Oc1cc2c(s1)CCN(C(C(=O)C1CC1)c1ccccc1F)C2 (stereo unspecified) |  | 1.92%

Row | Structure (SMILES) | Potency | activity change, negative = cytotoxic
19 | O=c1[nH]cnc2c1ncn2[C@H]1CC[C@@H](CO)O1 |  | -11.6%
20 | CCCCCCCCCCCC1=C(O)C(=O)C=C(O)C1=O |  | -0.935%
21 | CC(=O)Nc1ccc([C@H](C)C(=O)Nc2ncc(C(C)C)s2)cc1 | 3.69 µM (active) | 
22 | NC1=N[C@@]2(c3cc(NC(=O)c4ccc(F)cn4)ccc3F)COC[C@@H]2CS1 |  | -18.1%
23 | O=C(O)c1ccc(-c2cc3cccnc3c(-c3ccc4nonc4c3)n2)cc1 | 4.14 µM (active) | 
24 | COc1cc2ncnc(Nc3ccc(F)c(Cl)c3)c2cc1OCCCN1CCOCC1 | 42.7 µM (active) | 
25 | O=C(O)CCC1CCC(c2cc(F)ccc2F)(S(=O)(=O)c2ccc(Cl)cc2)CC1 (stereo unspecified) | 26.1 µM (active) | 
26 | COc1ccc2c(Oc3ccc(NC(=O)c4c(C)n(CC(C)(C)O)n(-c5ccccc5)c4=O)cc3F)ccnc2c1 |  | -5.67%
27 | C=C1C(=O)[C@@]23C(CC[C@@H]1[C@H]2O)[C@@]12CO[C@]3(O)[C@@H](O)[C@@H]1C(C)(C)CC[C@@H]2O (stereo partly specified) | 7.37 µM (active) | 
28 | CC(C)(C(=O)NCC(F)(F)C(F)(F)F)C(=O)N[C@@H]1C(=O)Nc2ccccc2-c2ccccc21 |  | -5.18%
29 | NS(=O)(=O)c1cccc2c1C(=O)c1cccc(O)c1C2=O | 1.04 µM (active) | 
30 | COc1cccc(-c2cc(=O)c3ccccc3o2)c1N |  | -4.39%
31 | CC1(C)CCC[C@@]2(C)[C@@H]1CC[C@@]1(C)OC(=O)C[C@H]21 |  | -1.58%
32 | CC(C)n1nc(-c2ccc3oc(N)nc3c2)c2c(N)ncnc21 | 0.117 µM (active) | 
33 | CC1(C)O[C@H]2C[C@@H]3[C@H]4CCC5=CC(=O)C=C[C@]5(C)[C@@]4(F)[C@@H](O)C[C@]3(C)[C@]2(C(=O)CO)O1 |  | -10.7%
34 | O=C(O)c1ccc(-c2c[nH]c3ncc(-c4ccccc4)cc23)cc1C1CCCC1 |  | 0.729%
35 | CC1(C)CCC(CN2CCN(c3ccc(C(=O)NS(=O)(=O)c4ccc(NCC5CCOCC5)c([N+](=O)[O-])c4)c(Oc4cnc5[nH]ccc5c4)c3)CC2)=C(c2ccc(Cl)cc2)C1 |  | 3.97%
36 | OC[C@H]1O[C@@H](n2cnc3c2NC=NC[C@@H]3O)C[C@H]1O |  | -7.82%
